Experimental data reported in PubChem BioAssay (NCI).
This is part of a sample that, as a whole, favours compounds with a hit. Of some 83,000 tested, about 20% had one in any assay.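 Step 1: grow cells in 96-well plates. Step 2: add test compound at a single concentration. Step 3: incubate 48 h. Step 4: record percent growth.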 Unmarked numbers belong to inactive results. The source made the active and inactive calls. How the source made its calls: active means growth percent below 10; inactive means the rest.

How the values were obtained:
Assay in all cases: NCI-60 one-dose screen, 48 h (100 = growth as untreated, 0 = no growth, -100 = all killed)
Conditions in all cases: 10 µM unless noted
SK-MEL-2 melanoma = system: SK-MEL-2 melanoma
EKVX NSCLC = system: EKVX NSCLC
SN12C renal = system: SN12C renal
UO-31 renal = system: UO-31 renal
ACHN renal = system: ACHN renal
A498 renal = system: A498 renal
CCRF-CEM leukemia = system: CCRF-CEM leukemia
MOLT-4 leukemia = system: MOLT-4 leukemia
SR leukemia = system: SR leukemia
RPMI-8226 leukemia = system: RPMI-8226 leukemia
OVCAR-8 ovarian = system: OVCAR-8 ovarian
OVCAR-5 ovarian = system: OVCAR-5 ovarian
OVCAR-4 ovarian = system: OVCAR-4 ovarian
SK-OV-3 ovarian = system: SK-OV-3 ovarian
IGROV1 ovarian = system: IGROV1 ovarian
OVCAR-3 ovarian = system: OVCAR-3 ovarian
HS 578T breast = system: HS 578T breast
NCI/ADR-RES ovarian = system: NCI/ADR-RES ovarian
CAKI-1 renal = system: CAKI-1 renal
TK-10 renal = system: TK-10 renal

| Structure (SMILES) | growth (SK-MEL-2 melanoma) | growth (EKVX NSCLC) | growth (SN12C renal) | growth (UO-31 renal) | growth (ACHN renal) | growth (A498 renal) | growth (CCRF-CEM leukemia) | growth (MOLT-4 leukemia) | growth (SR leukemia) | growth (RPMI-8226 leukemia) | growth (OVCAR-8 ovarian) | growth (OVCAR-5 ovarian) | growth (OVCAR-4 ovarian) | growth (SK-OV-3 ovarian) | growth (IGROV1 ovarian) | growth (OVCAR-3 ovarian) | growth (HS 578T breast) | growth (NCI/ADR-RES ovarian) | growth (CAKI-1 renal) | growth (TK-10 renal) |
| --- | --- | --- | --- | --- | --- | --- | --- | --- | --- | --- | --- | --- | --- | --- | --- | --- | --- | --- | --- | --- |
| O=C1C(c2ccccc2)=C(N2CCc3ccccc32)OC1(Cl)Cl | 92.2% | 76.3% | 77.5% | -23.6% (active) | -63.8% (active) | 69.2% | -17.8% (active) | 0.0776% (active) | 17.5% | 8.06% (active) | 74.3% | 82% | 59.9% | 112% | 43.5% | 3.88% (active) | 66.3% | 86.7% |  |  |
| COc1cc(Nc2c(C#N)cnn3cc(-c4cnn(CC(C)(C)O)c4)cc23)ccc1Cl | 61.1% | 43.4% | 23.5% | 11.6% | 18% | -24.4% (active) | 32.6% | 36.7% | 24.3% | 40.2% | 46.9% | 43.8% | 42.6% | 4.19% (active) | 4.87% (active) | 57.6% | 61.9% | 46.5% | 9.46% (active) |  |
| CCOC(=O)c1c(Nc2ccccc2)nn2c(-c3cccs3)ccnc12 |  | 88.8% | 91% | 82.6% | 88.3% |  | 58.8% | 74.5% | 63.5% | 66.2% | 92.2% | 90.3% | 91.7% | 83.2% | 91.3% |  | 90.2% | 87.4% | 78.8% | 107% |
| Cc1cc(S(=O)(=O)N(C)C)cc(NCC(=O)NC(=O)NCC(C)C)c1C | 105% | 63.1% | 87.9% | 57.1% | 94.4% |  |  | 96.1% | 91% | 97.4% | 104% | 87.8% | 76.4% | 112% | 77.2% | 112% | 103% | 114% | 64.3% |  |
| CC1(C)CC[C@]2(C(=O)N3CCOCC3)CC[C@]3(C)C(=CC[C@@H]4[C@@]5(C)C/C(=C/c6ccco6)C(=O)C(C)(C)[C@@H]5CC[C@]43C)[C@@H]2C1 | 103% | 63.4% | 86% | 49.9% | 81.7% | 68.7% |  | 52.3% | 44.6% | 55.6% | 91.3% | 96.8% |  | 109% | 86.7% | 86.9% | 83.5% | 96.6% | 37% |  |
| CC(=O)C1=C(C)NC(NNC(N)=S)=NC1c1ccccc1 (stereo unspecified) | 96.9% | 70.9% | 83.8% | 59.5% | 101% | 2.72% (active) | 95.5% | 114% | 112% | 108% | 107% | 90% | 78% | 104% | 77.9% | 111% | 103% | 108% | 64.7% |  |
| Clc1ccc(N/N=c2/oc3ccccc3cc2-c2cc3ccccc3[nH]2)cc1 | 108% | 70.2% | 70.9% | 49.7% | 49.7% |  | 79.7% | 69.6% | 90.8% |  | 62.3% | 83.4% | 69.5% | 89.6% | 57.2% | 47.7% | 103% | 78.5% | 58.4% |  |
| CC(C)c1ccc(NCc2cn(-c3ccc(C(=O)O)cc3)nc2-c2cc(C(F)(F)F)cc(C(F)(F)F)c2)cc1 | 91.8% | 79.2% | 85.9% | 78.6% | 92.6% | 90% | 74.8% | 71.6% | 101% | 65.7% | 85% | 103% | 96.2% | 90.5% | 92.7% | 80.9% | 68% | 82.8% | 63.7% |  |
| NS(=O)(=O)c1ccc(-n2cc(-c3cccc(NC(=O)c4ccc(N5CCOCC5)c(C(F)(F)F)c4)c3)nn2)cc1 |  | 74.1% | 43.9% | 26.7% | 43.5% |  | 20.3% | 11% | 4.3% (active) | 10.2% | 42.7% | 67.8% | 15% | 69.9% | 40.3% |  | 48.9% | 82.4% | 51.1% | 98.6% |
| O=C1/C(=C/C=C/c2ccco2)SC(=S)N1C1CCCCC1 |  | 93% | 83.4% | 85.6% | 96% |  | 91.2% | 90.5% | 82.2% | 100% | 97.4% | 94% | 95.3% | 104% | 101% |  | 101% | 99% | 93.1% | 106% |
| CCOC(=O)c1c(Nc2ccccc2)nn2c(-c3ccccc3)ccnc12 |  | 95.4% | 90.5% | 85.5% | 90.7% |  | 9.59% (active) | 87.1% | 74.4% | 30.7% | 96.1% | 93.4% | 95.9% | 102% | 110% |  | 91.9% | 87.6% | 88.7% | 111% |
| Cc1ccc(-c2cc3nc(C(Cl)Cl)nc(-c4ccco4)n3n2)cc1 | 83.2% | 5.4% (active) | 66.4% | 33.6% | -19.9% (active) |  | 89.3% | 94.2% |  | -29.4% (active) | 18.3% | 2.3% (active) | 36% | 24.2% | 64.5% | -36.3% (active) | -2.05% (active) | 3.8% (active) | -5.91% (active) |  |
| CC[C@]12C=CCN3CC[C@@]4(c5cc(NC(=O)COc6cc(O)c7c(=O)cc(-c8ccccc8)oc7c6)c(OC)cc5N(C)[C@H]4[C@@](O)(C(=O)OC)[C@@H]1OC(C)=O)[C@@H]32 | -82.9% (active) | -42.2% (active) | -75.4% (active) | -84.9% (active) |  | -89.6% (active) | -20.2% (active) | -23% (active) | -30.7% (active) | -31.6% (active) | -17.7% (active) | -86% (active) | -66.9% (active) | -86.1% (active) | -77.7% (active) | -86.2% (active) | 2.1% (active) | -49.9% (active) | -78.3% (active) |  |
| C#CCC#CCN1CCC[C@H]1C(=O)NCC(=O)OC | 99.8% | 98.4% | 98.4% | 98.5% | 101% | 129% | 109% | 107% | 118% | 113% | 99.1% | 107% | 97.3% | 101% | 104% | 114% | 117% | 96% | 102% |  |
| C=C(C)[C@@H]1CC[C@]2(COP(=O)(OCC)OCC)CC[C@]3(C)[C@H](CC[C@@H]4[C@@]5(C)CCCNC(C)(C)[C@@H]5CC[C@]43C)[C@@H]12 | 92.7% | 40.4% | 46.6% | 30.9% | 59.2% | 55% |  | -29.8% (active) | -51.4% (active) | -46.6% (active) | 55.4% | 58.6% | 23.5% | 103% | 6.74% (active) | 54% | 52.9% | 27.6% | 29.1% |  |
| COc1cc(-c2nn(C(C)(C)C)cc2-c2ccnc(NCCCNS(=O)(=O)c3ccccc3)n2)ccc1Cl | 89.6% | 36.5% | 52% | 39.4% |  | 31.2% |  | 59.6% | 56% | 56.3% | 84.9% | 84.3% | 57.6% | 103% | 55.2% | 93.1% | 68.3% | 71% | 27% |  |
| COc1ccc(C(=O)Nc2ncc(Cc3ccccc3Cl)s2)cc1 | -1.02% (active) | 41.7% | 32.7% | 38.1% | 32.5% | -8.09% (active) | 18.7% | 13.8% | 16.4% | 22.2% | 12.3% | 36.5% | 62.1% | 29% | 28.2% |  | 8.76% (active) | 5.87% (active) | 36.4% |  |
